Assay outcomes from PubChem.
Peg3 prom inh: Peg3 promoter-driven luciferase inhibitors, primary screen, cell-based, HeLa, luciferase luminescence; HeLa PEG-Prom luciferase reporter, overnight; inhibition, % at 20 µM; actives 1.7% (n = 360,000); AID 588405, 2011;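 active means inhibition of at least 50% at 20 µM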
TROY NFkB inh: inhibitors of TROY-driven NF-kB signaling, primary screen, Q293 LMP1-TROYcd cells, NF-kB luciferase, uHTS; Q293 LMP1-TROYcd NF-kB luciferase reporter, 4 h; inhibition, % at 10 µM; actives 0.98% (n = 360,000); AID 1347056, 2019;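 active means compounds whose plate-normalised and pattern-corrected inhibition of the luciferase reporter signal at the single screening dose is 50% or more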
TWEAK Fn14 block: inhibitors of TWEAK-Fn14 signaling, primary screen, luciferase reporter cells, uHTS; TWEAK-stimulated Fn14 reporter cells, luciferase luminescence, 8 h; AID 1159606, 2016; inhibition, % at 10 µM; actives 2% (n = 360,000); in the data active means inhibition above about 50%
HIF-2a inh: HIF-2a reporter inhibitors, primary screen, luminescence, 786-0 RCC cells; 786-0 RCC cells HIF-2a reporter, luciferase luminescence, overnight; inhibition, % at 18.8 µM; actives 0.72% (n = 360,000);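 active means inhibition of the luminescence signal of 40% or more relative to plate controls, in a single-dose primary screen at 18.75 µM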
CF NFkB block: inhibitors of PAF-induced NF-kB signaling, primary screen, cell-based, GFP fluorescence, uHTS | inhibition, % at 5 µM | KKLEB NF-kB-GFP reporter, GFP fluorescence overnight | actives 0.86% (n = 360,000);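 active means at least 50% inhibition at 5 µM, scaled per plate between neutral and stimulator controls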;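 further: PAF is a Pseudomonas aeruginosa culture filtrate used as stimulus; plate controls were PAF-stimulated DMSO wells for no effect and unstimulated DMSO wells for full effect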
KKLEB tox: cytotoxicity in KKLEB CF airway cells, primary screen, cytotoxicity control for CF NF-kB inhibitor project, cell-based, uHTS, fluorescence assay plates; KKLEB CF airway cells viability, ATPlite luminescence, overnight; hits give low values; cells stimulated with P. aeruginosa culture filtrate; actives 0.36% (n = 360,000); AID 602141, 2011; activity change (cytotoxicity), % at 5 µM;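 active means corrected activity change at or below -50% at 5 µM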
The depositor's hits bear a star; nt = no result shown. Only some compounds are listed: those with a hit (about 3.9% of all), similar ones and a draw of the others.

SMILES	Peg3 prom inh	TROY NFkB inh	TWEAK Fn14 block	HIF-2a inh	CF NFkB block	KKLEB tox
O=C(c1cc(C2CC2)nc2ccccc12)N1N=C(C(F)F)CC1(O)C(F)F (configuration not stated)	21	-4	81*	18	4	4
COc1ccc(C(=O)NCCCCc2ccccc2)cc1	-20	-40	2	-63	1	-2
COn1c(-c2ccc(Cl)cc2)nc2ncccc21	-230	-30	-10	-186	-40	-18
Cc1ccc2c(c1)=C(c1ccccc1)N(O)CC(=O)N=2	-4	-8	3	12	-22	5
Cc1cc(C)n(-c2ccc(C(=O)N3CCc4ccccc43)cc2)n1	-125	-25	88*	-185	11	-7
COc1ccc(C(=O)N2CC3(C)CC2CC(C)(C)C3)cc1 (configuration not stated)	16	66*	6	6	-10	4
O=C(O)c1c2c(nc3ccccc13)/C(=C/c1ccc(O)cc1)CC2	10	51*	77*	-19	-19	-3
CCOC(=O)c1cnc2ccc(OCC)cc2c1NCc1ccccc1OC	9	54*	72*	-40	4	-10
CC(=O)c1ccc(NC(=O)CSc2nc(C3CC3)nc3ccccc23)cc1	18	15	22	21	30	-30
Cc1c(Cc2ccccc2)sc(/N=C/c2ccc3ccccc3c2)c1C(N)=O	-35	-64	60*	-180	35	-24
CN(C)CCN(C(=O)c1ccc(S(=O)(=O)N(C)c2ccccc2)cc1)c1nc2cc3c(cc2s1)OCO3	-24	-17	-13	-54	18	3
Cc1ccc(S(=O)(=O)NNC2=NS(=O)(=O)c3ccccc32)c(C)c1	11	19	14	9	-2	4
O=C(O)CCC1(CCC(=O)O)c2ccccc2-c2ccccc21	5	-3	9	13	-5	13
Cc1ccccc1Oc1ccc(NC(=O)C2CC=CCC2C(=O)O)cc1 (configuration not stated)	24	-3	7	13	-5	-1
O=C(CSc1n[nH]c(=O)n1C1CC1)Nc1cc(Cl)ccc1Oc1ccccc1	50*	32	38	13	-3	-10
Cc1cc(NC(=O)c2ccc(S(=O)(=O)N3CCCC3)cc2)nc2c1c(=O)oc1ccccc12	47	-8	-18	-24	47	-54*
CC1(C(=O)O)CCC(C(=O)NNC(=O)c2ccccc2Cl)C1(C)C (configuration not stated)	2	-16	3	7	-9	-6
Nc1ccc(N2CCN(c3ccccc3)CC2)c(F)c1	-54	-6	-13	-64	8	1
CC1CCN(C(=O)c2ccc(S(=O)(=O)Cc3ccccc3F)c([N+](=O)[O-])c2)CC1	38	16	63*	12	41	-28
Clc1cccc(-c2cc3nc4c(c(N5CCOCC5)n3n2)CCCC4)c1	-212	28	6	-80	18	-11
Cc1cc(C)cc(NC(=S)NCc2ccc3[nH]c4c(c3c2)CCCC4)c1	67*	-16	-17	0	-1	-1
O=[N+]([O-])c1ccc(NC(=S)NCc2ccc(F)cc2)cc1	36	56*	36	-59	34	-11
NS(=O)(=O)c1cccc(NC(=O)c2ccno2)c1	25	-5	-2	12	3	18
C=CCN=C(NC#N)SCc1ccccc1	14	8	-21	1	18	6
O=C(CSc1nc2ccc([N+](=O)[O-])cc2[nH]1)c1ccc2ccccc2c1	15	4	-18	-25	5	9
CN(C)C=Nc1ncc2c3ccccc3n(CCN(C)C)c2c1C#N	19	15	28	12	44	-9
CCCn1cnc2cc(NCc3cccc(OC)c3)ccc21	-141	66*	73*	-162	5	-12
O=C(COC(=O)c1sc2ccccc2c1Cl)NCC1CCCCC1	59*	-18	12	8	-16	9
CC1=NNC(=O)/C1=C\c1cn(-c2ccccc2)nc1-c1ccc(Cl)cc1	79*	43	-80	87*	6	-40
COc1ccc(C(=O)N/N=C/C(=O)c2ccccc2)cc1	-271	-9	19	-284	14	-10
